NPR2 activator: human GC-B receptor activators, primary screen, HEK293 GC-B cells, cGMP TR-FRET, EC30 CNP; 0% at EC30 CNP, 100% saturating CNP; activation, % at 10 µM; 0.11% of 370,000 active; AID 1920062, 2024;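 active = activation at 10 µM reaching about 35% in either raw or pattern-adjusted values, limit read from the data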
ADAM10 inh: human ADAM10 inhibitors, primary screen, biochemical, QFRET, HTS. recombinant ADAM10, EDANS/DABCYL FRET peptide cleavage, 3 h. inhibition, % at 7 µM. 0.62% of 370,000 active;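 active = inhibition above a per-campaign cutoff equal to the mean of compounds falling between control-based bounds plus 3 SD, cut at about 20% in these data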;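 note: 0% = DMSO wells while the 100% control is not disclosed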
Target sequence (O14672 214-748 limits assumed): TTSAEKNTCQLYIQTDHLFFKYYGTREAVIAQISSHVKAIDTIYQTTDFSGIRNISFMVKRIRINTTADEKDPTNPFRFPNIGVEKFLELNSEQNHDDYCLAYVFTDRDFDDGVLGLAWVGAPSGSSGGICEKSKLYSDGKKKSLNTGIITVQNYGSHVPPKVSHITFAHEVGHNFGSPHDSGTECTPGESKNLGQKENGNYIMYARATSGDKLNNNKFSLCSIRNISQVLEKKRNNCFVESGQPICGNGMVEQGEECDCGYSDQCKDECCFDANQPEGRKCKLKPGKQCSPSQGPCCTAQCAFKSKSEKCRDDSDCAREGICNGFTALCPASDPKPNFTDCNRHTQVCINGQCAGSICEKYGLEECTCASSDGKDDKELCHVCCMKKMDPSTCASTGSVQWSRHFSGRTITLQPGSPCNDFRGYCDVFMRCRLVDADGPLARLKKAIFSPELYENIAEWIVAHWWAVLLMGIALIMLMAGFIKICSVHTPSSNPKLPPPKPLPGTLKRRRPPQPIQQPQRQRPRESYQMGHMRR
FAS-TE inh: FAS thioesterase domain inhibitors, primary screen, biochemical, fluorescence intensity, uHTS. Fatty acid synthase (Homo sapiens), P49327. recombinant FAS-TE, OMFH fluorogenic substrate, fluorescence endpoint. inhibition, % at 15 µM. 0.67% of 360,000 active. AID 602261, 2012;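 active = compounds whose normalised, plate-corrected inhibition of enzyme fluorescence in the single-dose primary screen is 50% or more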;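 note: 0% = DMSO with enzyme and 100% = substrate without enzyme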
ADAM17 inh: ADAM17 inhibitors, primary screen, biochemical, QFRET. inhibition, % at 6.95 µM. recombinant ADAM17, EDANS/DABCYL FRET peptide cleavage. Disintegrin and metalloproteinase domain-containing protein 17 (Homo sapiens), P78536. 0.83% of 370,000 active;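 active = inhibition above the mean of compounds lying between control limits plus 3 SD, set per campaign, cut at about 8.5% in these data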;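 note: 0% = DMSO-only wells as the low control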
GC-A act: GC-A stimulated cGMP production enhancers – HEK293 GC-A cells, cGMP TR-FRET, EC30 ANP, primary screen; 0% at EC30 ANP, 100% saturating ANP; activation, % at 10 µM; 0.14% of 370,000 active; in the data active = activation above about 40%
FAS-TE conf: FAS thioesterase domain inhibitors, confirmation, biochemical, fluorescence intensity, single concentration; 45% of 2,300 active; recombinant FAS-TE, OMFH fluorogenic substrate; inhibition, % at 15 µM; shares compounds with FAS-TE inh;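 active = compounds inhibiting the enzyme by at least 50% at 15 µM in any one of the replicates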;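 note: 0% = enzyme with DMSO only and 100% = wells lacking enzyme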
ADAM10 confirm: human ADAM10 inhibitors, confirmation, biochemical, QFRET, triplicate. shares compounds with ADAM10 inh. ADAM10 QFRET peptide cleavage, EDANS fluorescence. inhibition, % at 6.95 µM. 1% of 2,100 active. AID 743208, 2013;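 active = inhibition above about 20% chosen separately for each screening run, limit read from the data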;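 note: 0% = DMSO wells and 100% = marimastat wells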
ADAM17 ctr: ADAM17 inhibitors, counter-screen for ADAM10 exosite inhibitor project, biochemical, QFRET, high throughput | 0.5% of 2,100 active | AID 743214, 2013 | ADAM17 QFRET peptide cleavage, EDANS fluorescence | inhibition, % at 6.95 µM | shares compounds with ADAM10 inh;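 active = mean triplicate inhibition above the solvent-only control wells' mean plus 3 SD, cut at about 12% in these data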;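 note: 0% = DMSO wells and 100% = marimastat wells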
The depositor's hits bear a star; / = not tested or not shown. Rows were chosen to be rich in hits. Some 2% of all compounds tested hit in one or more screens of this group.

SMILES | NPR2 activator | ADAM10 inh | FAS-TE inh | ADAM17 inh | GC-A act | FAS-TE conf | ADAM10 confirm | ADAM17 ctr
Cc1ccc(S(=O)(=O)N2C[C@H]3[C@H]4C(=O)N(c5ccccc5)C(=O)[C@H]4CC(=O)[C@H]3[C@@H]2c2ccc(Cl)cc2)cc1 | -2 | -1 | 41 | 2 | -5 | / | / | /
C=CCC[C@@H](Cc1ccc(F)cc1)C(=O)OC[C@H](Cc1c[nH]c2ccccc12)NC(=O)[C@H](CC=C)CC(=O)NCCO | -7 | 22* | 57* | 8 | -1 | 68* | 6 | 1
COC(=O)c1cc(-c2cc3ccccc3s2)c(=O)n2c1CCC2 | -2 | -191 | / | -52 | 6 | / | / | /
COc1ccccc1CNC(=O)c1ccc(-c2ccccc2C(F)(F)F)o1 | 2 | 5 | 24 | 1 | -2 | / | / | /
Cc1ccccc1Cn1cc(CN2[C@H](C)COc3cc(Br)ccc3S2(=O)=O)nn1 | 0 | 3 | / | 1 | -4 | / | / | /
CC1(c2nnnn2C2CCCCC2)CSCC(=O)N1CCc1ccc(O)cc1 (centres undefined) | 2 | 2 | / | 0 | -7 | / | / | /
Cc1cccc([C@@H]2[C@@H]3C(=O)N(Cc4ccccc4)C(=O)[C@@H]3[C@]3(Cc4ccccc4)C(=O)N(c4ccc(C(F)(F)F)cc4)C(=O)N23)c1 | 3 | 20* | 90* | 8 | 3 | 27 | 13 | 7
CC(C)(C)OC(=O)CNC(=O)c1[nH]cnc1C(=O)NCC(=O)OCc1ccccc1 | 3 | 6 | 11 | 0 | 2 | / | / | /
Cc1cccc(Oc2cc(NC(=O)Cn3cnc([N+](=O)[O-])n3)cc([N+](=O)[O-])c2)c1 | -2 | 28* | 59* | 8 | 1 | 44 | 5 | 2
CCCCc1ccc2nc(NC(=O)c3ccco3)sc2c1 | -9 | -221 | / | -47 | -6 | / | / | /
CC(C)(C)OC(=O)CNC(=O)c1[nH]cnc1C(=O)N[C@@H](CCCCNC(=O)OC(C)(C)C)C(=O)OC(C)(C)C | 7 | 23* | 87* | 1 | 6 | 92* | 0 | 0
COc1cc(CC(=O)Nc2ccc(Cl)c(C(F)(F)F)c2)cc(OC)c1OC | -1 | 7 | 11 | 3 | 4 | / | / | /
CC[C@@]12C(=O)N(c3cccc(Br)c3)C(=O)N1[C@H](c1cccc(C)c1)[C@@H]1C(=O)N(Cc3ccccc3)C(=O)[C@@H]12 | -16 | 21* | 55* | 8 | -15 | 31 | 5 | 2
C=C[C@@H]1c2ccccc2N(S(=O)(=O)c2ccc(C)cc2)[C@H](c2ccc(OC(C)=O)cc2)C1(C#N)C#N | 0 | 23* | 62* | 6 | -2 | 14 | 3 | 2
CN(C(=O)c1ccc(NC(=O)Cc2ccc(NC(=O)C3CCCN(S(=O)(=O)c4cccc([N+](=O)[O-])c4)C3)cc2)cc1)C1CCCC1 (centres undefined) | 0 | 23* | 66* | 8 | 0 | -3 | 4 | 1
COc1ccccc1-c1cc(C(=O)N/N=C/C=C/c2ccccc2[N+](=O)[O-])c2ccccc2n1 | 2 | 20* | 63* | 8 | 0 | 21 | 8 | 2
O=C(CNc1cccc(C(F)(F)F)c1)Nc1cccc(S(=O)(=O)N2CCCC2)c1 | -2 | 8 | 21 | 6 | 2 | / | / | /
C#CCNC(=O)C[C@H]1C[C@@]2(C(=O)OC)C(=C[C@H](C3CCCC3)O[C@@H]2C)N(Cc2ccco2)C1=O | -8 | -5 | / | -5 | -9 | / | / | /
O=C1CCN(S(=O)(=O)c2ccccc2)CCN1CCOCc1ccc(C(F)(F)F)cc1 | 3 | -8 | 2 | -4 | -2 | / | / | /
O=C1C(=O)N(Cc2ccc(-c3ccc(Cl)nc3)cc2)c2ccc(OC(F)(F)F)cc21 | -13 | -8 | / | -4 | -18 | / | / | /
COC(=O)C1CN(Cc2ccc(F)cc2)CCS(=O)(=O)N1Cc1ccc(C(F)(F)F)cc1 (centres undefined) | -6 | 12 | / | 4 | -3 | / | / | /
O=C1OCCN1C(=O)[C@H]1[C@H](c2ccc([N+](=O)[O-])cc2)C(c2ccccc2)=NN1c1ccccc1 | -6 | 24* | 78* | 8 | -4 | 19 | 7 | 3
CCOC1=C2CN(S(=O)(=O)c3ccc(Cl)cc3)[C@H](c3ccccc3)C[C@@H]2N(S(=O)(=O)c2ccc(C)cc2)[C@H](c2ccccc2)C1 | 2 | -10 | 19 | -1 | 3 | / | / | /
COc1ccc(S(=O)(=O)N2CCOCC2)cc1C(=O)Nc1ccc(N2CCCCCC2)cc1 | -2 | 20* | 62* | 4 | -6 | 23 | 8 | 4
Cc1cccc(NC(=O)c2nc[nH]c2C(=O)N[C@@H](CCCCNC(=O)OC(C)(C)C)C(=O)OC(C)(C)C)c1 | 0 | 33* | 90* | 12* | 3 | 55* | 11 | 3
COC(=O)[C@@]12CCCCC3=C1N(CCC3)C(=O)[C@H]2CC(=O)N1CCN(C(=O)C2CC2)CC1 | 3 | -12 | / | 2 | 2 | / | / | /

Bioassay records as filed in PubChem.
